{"source": "ChEMBL document CHEMBL3988442", "about": "“University of Dundee, Small-Polar-MMV Screening Library” (2021)", "note": "Screen size: about 48,000 compounds; about 13,000 (27%) showed an effect of 50% or more. The list shows a part of the results.", "data": [{"test_system": "Wolbachia pipientis", "test": "Anti-Wolbachia Cell-Based Screen", "assay_type": "functional", "parameters": "scale not given: in the data most compounds retested in dose-response had high values", "conditions": "5 µM", "units": {"Percent Effect": "%"}, "values": [{"smiles": "COc1ccc(-c2n[nH]cc2CN(C)CCc2scnc2C)c(F)c1", "Percent Effect": -15.83}, {"smiles": "CN(C)c1nc(N)nc(CSCCC(=O)Nc2ccc(F)cc2)n1", "Percent Effect": -6.74}, {"smiles": "Cn1ccnc1-c1ccc(NCC2COc3ccccc3O2)nn1", "note": "(stereo unspecified)", "Percent Effect": -1.636}, {"smiles": "COc1ccc(C2C3=C(COC3=O)Nc3[nH]nc(C)c32)cc1OC", "note": "(stereo unspecified)", "Percent Effect": 3.297}, {"smiles": "CC(C)N(CC(N)=O)Cc1c(Cl)ccc2cccnc12", "Percent Effect": 35.48}, {"smiles": "CN(Cc1ccccc1)C(=O)[C@@H]1Cc2[nH]cnc2CN1C", "Percent Effect": 13.33}, {"smiles": "NC(=O)CN1CCC(c2csc(Nc3cnccn3)n2)CC1", "Percent Effect": 117.3}, {"smiles": "CN(Cc1ncnn1C)C(=O)Nc1ccc(OC(F)F)cc1", "Percent Effect": -14.3}, {"smiles": "COc1cccc(-c2cnc3n2CCC32CCN(S(C)(=O)=O)CC2)c1", "Percent Effect": -9.63}, {"smiles": "Cc1ccc(N2CCCC(NCc3ccc(C)o3)C2)nn1", "note": "(stereo unspecified)", "Percent Effect": 12.24}, {"smiles": "CSCC(CCO)NC(=O)Nc1cc(Br)ccc1C", "note": "(stereo unspecified)", "Percent Effect": 9.066}, {"smiles": "CCn1ccnc1CN1CCC(CCC(=O)Nc2ccccc2Cl)CC1", "Percent Effect": 11.39}, {"smiles": "CCOCC1c2c(ncn2C)CCN1C(=O)c1cnc(C)cn1.O=C(O)C(F)(F)F", "note": "(stereo unspecified)", "Percent Effect": 107}, {"smiles": "O=C1CN(CCCNC(=O)Nc2ccccn2)CCN1", "Percent Effect": 3.817}, {"smiles": "CN(C)C(=O)c1nc(CN2CC(Cc3ccccc3)CC2=O)no1", "note": "(stereo unspecified)", "Percent Effect": 4.683}, {"smiles": "COc1cc(C)ccc1OCc1nc(C(=O)N2CCCO2)co1", "Percent Effect": -7.138}, {"smiles": "Cc1ccc2[nH]c(CNC(=O)C3CC4(CCNCC4)CN3C)nc2c1C", "note": "(stereo unspecified)", "Percent Effect": 105.7}, {"smiles": "CN(CCCN1CCOCC1)[C@@H]1c2ccccc2C2(CCNCC2)[C@H]1O", "Percent Effect": 1.971}, {"smiles": "COc1ccc(C2=C(C)C(N3CCc4ccccc4C3)=NS2(=O)=O)cc1", "Percent Effect": -1.571}, {"smiles": "NC(=O)c1sc2ccccc2c1C1CCN(S(=O)(=O)N2CCOCC2)C1", "note": "(stereo unspecified)", "Percent Effect": 162.8}, {"smiles": "CCNc1ncc(C(=O)N[C@@H](C)[C@H](O)c2ccccc2)cn1", "Percent Effect": -5.841}, {"smiles": "COc1ccccc1CC(=O)N1CC[C@H](O)[C@]2(CCCO2)C1", "Percent Effect": 123.7}, {"smiles": "CN(CCC(F)(F)F)C(=O)[C@H]1CSCN1C(=O)OC(C)(C)C", "Percent Effect": -7.919}, {"smiles": "COc1cccc(-c2noc(C3CCN(Cc4cccs4)C3)n2)c1.Cl", "note": "(stereo unspecified)", "Percent Effect": 4.787}, {"smiles": "CN(C)C(=O)CN1CCCC1c1cccc(Cc2ccccc2F)n1", "note": "(stereo unspecified)", "Percent Effect": 121.7}, {"smiles": "Cc1ncccc1C(=O)NC1CC(=O)N(CC(F)(F)F)C1", "note": "(stereo unspecified)", "Percent Effect": -0.2034}, {"smiles": "CCn1c(CN2CCOC(Cn3cccn3)C2)nc2c(F)cccc21", "note": "(stereo unspecified)", "Percent Effect": -12.64}, {"smiles": "CC(C)N(C)Cc1cnc2n1CCN(Cc1ccsc1)C2.O=C(O)C(F)(F)F.O=C(O)C(F)(F)F", "Percent Effect": 107.2}, {"smiles": "COc1ccc(Cl)cc1NCC(=O)NCCNc1cnccn1", "Percent Effect": 7.849}, {"smiles": "CCCC1(CO)CCCN(C(=O)CNC(N)=O)C1", "note": "(stereo unspecified)", "Percent Effect": 100.2}, {"smiles": "Cc1cnn(C2CCCN(C(=O)CN(C)c3cnccn3)C2)c1", "note": "(stereo unspecified)", "Percent Effect": 6.201}, {"smiles": "O=C(NC1CCN(c2ncccn2)CC1)c1cc2c([nH]c1=O)CCC2", "Percent Effect": 7.428}, {"smiles": "Cc1cc(C)n(CC2CCCN2C(=O)c2ccc3c(c2)nnn3C)n1", "note": "(stereo unspecified)", "Percent Effect": -2.526}, {"smiles": "CC(C)(C)CC(=O)N1CCc2sccc2C1", "Percent Effect": -0.9665}, {"smiles": "Cc1cnn(C2CN(Cc3noc(C4CC4)n3)C2)c1", "Percent Effect": -0.9556}, {"smiles": "O=C(O)C(F)(F)F.O=S(=O)(NC1CCC12CCN(CC1CCOCC1)CC2)c1ccccc1", "note": "(stereo unspecified)", "Percent Effect": -4.51}, {"smiles": "Cc1occc1-c1nc(-c2cccc(CN3CCOCC3)c2)no1", "Percent Effect": 0.4297}, {"smiles": "CC(=O)N1CCC(c2nc(Cc3ccccc3)no2)C1", "note": "(stereo unspecified)", "Percent Effect": -18.53}, {"smiles": "COC(=O)c1cnc(/C=C/c2ccc(C(=O)O)cc2)s1", "Percent Effect": -4.44}, {"smiles": "Cc1nc2ccccc2c(=O)n1Cc1nnnn1C1CC1", "Percent Effect": -4.17}, {"smiles": "Cc1cnc(C(C)(C)NC(=O)NCc2cccnc2OC(C)C)s1", "Percent Effect": -10.8}, {"smiles": "COc1ccc(CC(=O)N2CC(=O)NCC(C)(C)C2)cc1", "Percent Effect": 81.26}, {"smiles": "CC(C)Cn1cnc(S(=O)(=O)NCCc2nnc3ccccn23)c1", "Percent Effect": 8.202}, {"smiles": "CC(C)(C)c1cc(C(=O)NCCn2nc3ccccn3c2=O)[nH]n1", "Percent Effect": 15.5}, {"smiles": "O=C(O)C(F)(F)F.c1cnn(Cc2nnc3n2CCCN(CC2CCOCC2)C3)c1", "Percent Effect": -9.289}, {"smiles": "CS(=O)(=O)N1CCN(C(=O)c2cccc(Cl)c2)CC2(CNC(=O)C2)C1", "note": "(stereo unspecified)", "Percent Effect": 2.79}, {"smiles": "COc1cc(OC)c(CNC(=O)NCC(=O)N2CCCC2)c(OC)c1", "Percent Effect": 0.1885}, {"smiles": "CNS(=O)(=O)c1ccc(CN2CCCN(Cc3ccncc3)CC2)cc1", "Percent Effect": 21.96}, {"smiles": "COc1ccc(-c2noc([C@@H]3C[C@H](NC(=O)NC(C)C)CN3C)n2)cc1", "Percent Effect": 2.003}, {"smiles": "COc1ccc(CN2Cc3cnn(C)c3C(COCC3CC3)C2)cc1", "note": "(stereo unspecified)", "Percent Effect": 13.17}, {"smiles": "CCc1c(C)nn(CCN2CC3(CCOC3)CCC2=O)c1C", "note": "(stereo unspecified)", "Percent Effect": -12.78}, {"smiles": "Cc1ccc(S(=O)(=O)Nc2ccc(=O)n(C)c2)cc1", "Percent Effect": -12.63}, {"smiles": "NC(=O)C1CN(C(=O)Nc2cc(Cl)cc(Cl)c2)CCO1", "note": "(stereo unspecified)", "Percent Effect": -5.843}, {"smiles": "Cc1nccc(N(C)Cc2ncc(-c3ccccc3C(=O)O)s2)n1", "Percent Effect": 127.4}, {"smiles": "CCNC(=O)NCc1ccccc1NS(=O)(=O)c1ccccc1", "Percent Effect": 26.47}, {"smiles": "Cc1nc2ccccn2c1CN(Cc1cccnc1)CC1CCCO1", "note": "(stereo unspecified)", "Percent Effect": -2.807}, {"smiles": "Cc1noc(C)c1CN(C)C(=O)NCCOc1ccc(F)cc1F", "Percent Effect": -11.52}, {"smiles": "CN(Cc1ccc(C(=O)Nc2sccc2C#N)cc1)Cc1ccno1", "Percent Effect": -5.875}, {"smiles": "Cc1cnc(CNC(=O)C[C@@H]2COC[C@H]3CN(C4CCC4)C[C@@H]23)cn1", "Percent Effect": -2.895}, {"smiles": "CN1CCN(C(=O)Cc2ccsc2)Cc2cccnc21.O=C(O)C(F)(F)F", "Percent Effect": -3.335}, {"smiles": "CC(=O)N1CCC(c2nccnc2-c2ccc(F)c(F)c2)CC1", "Percent Effect": 101.1}, {"smiles": "CCSc1ccccc1C(=O)N(CCOC)Cc1ccoc1", "Percent Effect": 121.3}, {"smiles": "Cn1cc(CN2CCO[C@H]3C(Cn4cccn4)CC[C@@H]32)cn1", "note": "(stereo partly specified)", "Percent Effect": 5.846}, {"smiles": "CCCN1CCC(CC(=O)N[C@H](C(=O)O)c2cccc(F)c2F)CC1", "Percent Effect": -4.75}, {"smiles": "O=C(NC1CCCC1)NC1CCC(C(=O)N2CCSCC2)CC1", "note": "(stereo unspecified)", "Percent Effect": 9.425}, {"smiles": "Cc1nn(C)c(C)c1-c1cnc(CC2CCNC2)cn1", "note": "(stereo unspecified)", "Percent Effect": 90.84}, {"smiles": "CCc1ncc(CN(C)C2CCN(c3sccc3C#N)C2=O)s1", "note": "(stereo unspecified)", "Percent Effect": 0.715}, {"smiles": "CS(=O)(=O)Cc1nc(CN2CCC(C(F)(F)F)CC2)cs1", "Percent Effect": -5.539}, {"smiles": "CCC(O)CN1CCN(C(=O)C2(c3ccc(C)c(OC)c3)CC2)CC1", "note": "(stereo unspecified)", "Percent Effect": -7.505}, {"smiles": "CNc1cccc(C2CCCN(C(=O)c3coc(C)n3)C2)n1", "note": "(stereo unspecified)", "Percent Effect": 115.1}, {"smiles": "CCc1csc(C2CCCN(C(=O)C3=NN(CC)C(=O)CC3)C2)n1", "note": "(stereo unspecified)", "Percent Effect": 7.447}, {"smiles": "CC(C)CN1CC(O)CN(S(=O)(=O)c2ccccc2)CC1=O", "note": "(stereo unspecified)", "Percent Effect": 100.2}, {"smiles": "COc1cc(CN2C[C@H](OC)[C@]3(CCCO3)C2)ccc1F", "Percent Effect": 93.9}, {"smiles": "O=C(NC1CCCN(c2ccccc2Cl)C1)c1nc(=O)[nH][nH]1", "note": "(stereo unspecified)", "Percent Effect": 109.8}, {"smiles": "CCc1nsc(N2CCOC3(CCCC3)C2)n1", "Percent Effect": 2.616}, {"smiles": "O=C(NC[C@H]1OC[C@@H](NC2CCC(F)(F)CC2)[C@@H]1O)c1cccs1", "Percent Effect": -23.1}, {"smiles": "CN(C)S(=O)(=O)N1CC[C@]2(O)CCN(c3nc4ccccc4s3)C[C@@H]2C1", "Percent Effect": 10.05}, {"smiles": "O=C(NCc1cc(F)ccc1F)Nc1ccn(CC(F)F)n1", "Percent Effect": -16.02}, {"smiles": "Cc1nn(-c2ccccn2)c(C)c1[C@@H]1C=C[C@@H](NC(=O)CCC(=O)O)C1", "Percent Effect": -2.847}, {"smiles": "CN(C)C(=O)CN(C)C(=O)c1cccn1CCc1ccccc1", "Percent Effect": -9.709}, {"smiles": "CCc1cnc(C)nc1NCCSc1nnc(C)n1CC", "Percent Effect": -6.357}, {"smiles": "O=C(O)C(F)(F)F.O=C1CCCN1Cc1nnc2n1CCCN(Cc1ccco1)C2", "Percent Effect": 117.6}, {"smiles": "Cc1ccoc1C(=O)NC1CCN(Cc2cccc3c2OCCO3)CC1", "Percent Effect": 4.934}, {"smiles": "O=C(O)C(F)(F)F.O=C(O)C(F)(F)F.O=C(c1cccnc1)N1Cc2nccn2CC(COc2cccnc2)C1", "note": "(stereo unspecified)", "Percent Effect": 111}, {"smiles": "N#Cc1ccc(SCCC(=O)NC(N)=O)cc1", "Percent Effect": 0.3622}, {"smiles": "Cc1noc(C2CCCN(C(=O)c3cc(Cl)ccc3F)C2)n1", "note": "(stereo unspecified)", "Percent Effect": -1.909}, {"smiles": "Cc1cc(C)n(CC2CCCN2C(=O)c2cnccn2)n1", "note": "(stereo unspecified)", "Percent Effect": 101.9}, {"smiles": "CCCOc1ccccc1C(N)CC(C)C", "note": "(stereo unspecified)", "Percent Effect": -0.2003}, {"smiles": "O=C(NCC1CCOCC1)c1cc(-c2ccncc2)c2cnccc2n1", "Percent Effect": 108.8}, {"smiles": "O=C(O)C(F)(F)F.O=C(c1ccccc1)N1CCO[C@@H]2CN(c3ncccn3)C[C@@H]2C1", "Percent Effect": 5.105}, {"smiles": "Cc1nc(CN(C)C(=O)Nc2cccc(COC(C)C)c2C)no1", "Percent Effect": -7.168}]}]}
